Measured values taken from the supplement of paper PMC10981050.
Where “and” joins values, the source holds several entries; their conditions need not be identical. Equal values may be shown once. Where a name gives a salt, the structure may show the parent alone.

Key:
Assay in all cases: cell viability relative to vehicle control; higher = less cytotoxic
Conditions in all cases: 10 µM
K562 = system: K562
Method in brief: (§1)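 Each screen used CRISPR-edited mutant and wild-type clones from four leukaemia lines. Compounds were acoustically dispensed at a single 10 µM dose, and CellTiter-Glo luminescence was read after 48 h with the supernatant first removed. Viability was analysed in Genedata Screener and given as percent of the on-plate vehicle control.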

MARIMO = system: MARIMO
Method in brief: as §1

MOLM14 = system: MOLM14
Method in brief: as §1

OCI-AML2 = system: OCI-AML2
Method in brief: as §1

Compound | cell viability (K562; SRSF2 genotype: SRSF2 P95H/wt) | cell viability (K562; SRSF2 genotype: SRSF2 wt/wt) [%] | cell viability (MARIMO; SRSF2 genotype: SRSF2 P95H/wt) [%] | cell viability (MARIMO; SRSF2 genotype: SRSF2 wt/wt) [%] | cell viability (MOLM14; SRSF2 genotype: SRSF2 P95H/wt) [%] | cell viability (MOLM14; SRSF2 genotype: SRSF2 wt/wt) [%] | cell viability (OCI-AML2; SRSF2 genotype: P95H/wt) [%] | cell viability (OCI-AML2; SRSF2 genotype: wt/wt) [%]
COC(=O)C1=CO[C@@H](O)[C@@H]2C(CO)=CC[C@H]12 [Genipin] | 94.8% and 97.4% | 95.1 | 71.1 | 85.7 | 78 | 90.4 | 26.4 | 41.1
C=CCc1ccc(O)c(-c2ccc(O)c(CC=C)c2)c1 [Honokiol] | 84.9% and 87.5% | 83.8 | 84.5 | 92.7 | 85.5 | 98.9 | 66.7 | 72.3
Cc1cc(Nc2cc(N3CCN(C)CC3)nc(/C=C/c3ccccc3)n2)n[nH]1 | 19.4% and 23.7% | 18.3 | 36 | 26.5 | 2.58 | 5.88 | 6.21 | 14.9
Cc1nc2c(O)cccc2c(=O)[nH]1 | 94.6% and 99.4% | 114 | 99.4 | 93.8 | 95.6 | 101 | 94.2 | 108
CC(C(=O)O)c1cccc(Oc2ccccc2)c1 (stereo not drawn) [Fenoprofen calcium] | 90.9% and 83.7% | 86.4 | 88.2 | 92.5 | 89.5 | 90.7 | 84.1 | 87.5
C[C@@]1(C(=O)Nc2ccc(F)nc2)CCCN1c1nc(Nc2cc(C3CC3)n[nH]2)c2cccn2n1 | 61.4% and 72.2% | 63.7 | 38.7 | 33.2 | 7.43 | 9.62 | 7.63 | 19.3
CN(C)C(=O)Nc1cccc(-c2ccc(N(C)C)cc2)c1 [Atglistatin] | 90.1% and 82.6% | 91.3 | 91.4 | 99.9 | 96.8 | 92.4 | 92.7 | 89.2
O=C(/C=C\n1cnc(-c2cc(C(F)(F)F)cc(C(F)(F)F)c2)n1)NNc1cnccn1 [Selinexor (KPT-330)] | 8.08% and 19.9% | 13.9 | 22.6 | 22.3 | 2.17 | 1.26 | 6.48 | 11.4
COc1cc2c(cc1OC)[C@@H](Cc1ccc(Oc3cc(C[C@@H]4c5cc(OC)c(OC)cc5CCN4C)ccc3O)cc1)N(C)CC2 [Dauricine] | 38% and 41.8% | 18.5 | 2.46 | 15.1 | 1.5 | 1.07 | 5.34 | 4.94
O=C1C(=Cc2ccncc2)CCCC1=Cc1ccncc1 | 7.78% and 5.31% | 20.5 | 1.92 | 0.58 | 2.47 | 0.31 | 0.15 | 0.12
COc1cc(C=O)ccc1OC(C)=O [Acetylvanillin] | 99.2% and 99.9% | 99.7 | 104 | 103 | 104 | 101 | 98.4 | 104
N#CCNC(=O)c1ccc(-c2ccnc(Nc3ccc(N4CCOCC4)cc3)n2)cc1 [Momelotinib (CYT387)] | 81.2% and 85.3% | 86.1 | 26.7 | 42.8 | 15 | 5.08 | 11 | 15.7
COc1cc(OC2CCN(C)CC2)ccc1Nc1ncc2c(n1)n(C1CCCC1)c(=O)n2C | 81.2% and 76.4% | 78.1 | 44.7 | 38.6 | 10.8 | 14 | 4.89 | 13.5
CCn1cc(C(=O)O)c(=O)c2cc(F)c(N3CCN(C)CC3)cc21 [Pefloxacin mesylate] | 97.5% and 101% | 96.6 | 105 | 100 | 100 | 103 | 109 | 115
COC1=CC(=O)c2ccccc2C1=O [2-Methoxy-1,4-naphthoquinone] | 3.03% and 1.06% | 18.6 | 46.3 | 48 | 31.2 | 17.5 | 36.9 | 38.8
NC(=O)c1ccc(-c2nc(-c3ccc4c(c3)OCCO4)c(-c3ccccn3)[nH]2)cc1 | 102% and 103% | 92.9 | 98.5 | 103 | 97.5 | 97.6 | 99.6 | 96.8
O=C(O)c1cc(C(=O)O)c2c(n1)C(=O)C(=O)c1cc(C(=O)O)[nH]c1-2 [Pyrroloquinoline Quinone Disodium Salt] | 101% and 95.6% | 98.9 | 94.1 | 106 | 88.8 | 107 | 106 | 99.4
O=CC(O)C(O)C(O)C(O)COC1OC(COC2OC(CO)C(O)C(O)C2O)C(O)C(O)C1O (stereo not drawn) [Manninotriose] | 112% and 107% | 110 | 97.8 | 97.1 | 103 | 104 | 108 | 104
C#C[C@]1(OC(C)=O)CC[C@H]2[C@@H]3CCC4=C[C@@H](OC(C)=O)CC[C@@H]4[C@H]3CC[C@@]21C [Ethynodiol diacetate] | 78.7% and 88.6% | 80.7 | 51.5 | 46.5 | 63.6 | 78.8 | 30.3 | 36.3
Nc1ccc(Oc2ccc(-c3ccc(Oc4ccc(N)cc4)cc3)cc2)cc1 [4,4prime-Bis(4-aminophenoxy)biphenyl] | 103% and 98.3% | 110 | 96.9 | 101 | 100 | 102 | 96 | 112
CCCCCCCCCCCCCCCCCC[N+](C)(C)C [Trimethyloctadecylammonium bromide] | 13.1% and 20% | 48.1 | 12.1 | 16.6 | 0.73 | 0.49 | 0.97 | 2.46
